Results on eight compounds are retold here after PubChem BioAssay (NCI).

Assay in all cases: NCI-60 one-dose screen, 48 h (100 = growth as untreated, 0 = no growth, -100 = all killed)
One assay relates to HCT-15 colon. The conditions noted are these: 10 µM unless noted.
The test system of a further assay is HT29 colon. The conditions noted are these: 10 µM unless noted.
Another assay concerns SNB-75 CNS. The following applies: 10 µM unless noted.
The next assay has as its system SNB-19 CNS. The following applies: 10 µM unless noted.
Another assay has as its system U251 CNS. The following applies: 10 µM unless noted.
A further assay has as its system PC-3 prostate. The conditions noted are these: 10 µM unless noted.
In the next assay the test system is SK-MEL-5 melanoma. The following applies: 10 µM unless noted.
Another assay relates to UACC-62 melanoma. The conditions noted are these: 10 µM unless noted.
The subject of the next assay is LOX IMVI melanoma. The conditions noted are these: 10 µM unless noted.
A further assay deals with SK-MEL-28 melanoma. The conditions noted are these: 10 µM unless noted.
The subject of a further assay is SK-MEL-2 melanoma. The conditions noted are these: 10 µM unless noted.
A further assay concerns EKVX NSCLC. The following applies: 10 µM unless noted.
The test system of a further assay is SN12C renal. The conditions noted are these: 10 µM unless noted.
The test system of another assay is UO-31 renal. The following applies: 10 µM unless noted.
A further assay relates to TK-10 renal. The following applies: 10 µM unless noted.
In a further assay the test system is ACHN renal. The following applies: 10 µM unless noted.
Another assay deals with CAKI-1 renal. The following applies: 10 µM.
Another assay has as its system CCRF-CEM leukemia. The conditions noted are these: 10 µM unless noted.
Another assay deals with MOLT-4 leukemia. The conditions noted are these: 10 µM unless noted.
The subject of the next assay is A498 renal. The conditions noted are these: 10 µM unless noted.

About 83,000 compounds went through this panel and 20% of them were active in at least one assay; those are over-represented in the sample as a whole.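 The test compound was applied at a single concentration to cells in 96-well plates for 48 hours, and percent growth was recorded.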 Unmarked numbers belong to inactive results. The source made the active and inactive calls. The calls were made as follows: active = growth percent below 10; inactive = the rest.

As for `COc1cc(/C=C/C(=O)c2ccc(NC(=O)COc3cccc4cccnc34)cc2)cc(OC)c1OC`, the growth with HCT-15 colon was 50.3%; with HT29 colon it was 81.2%; in the assay on SNB-75 CNS, 82.4%; in the assay with SNB-19 CNS it was 73.7%; in the assay on U251 CNS, 83.8%; with PC-3 prostate it was 84.6%. In addition, the growth was 73.2% with SK-MEL-5 melanoma; 70.1% with UACC-62 melanoma; 42.5% in the assay on LOX IMVI melanoma; 95.2% in the assay on SK-MEL-28 melanoma; 96.5% with SK-MEL-2 melanoma; 82% with EKVX NSCLC. The growth in the assay with SN12C renal is 75.4%; with UO-31 renal, 67.7%; with TK-10 renal, 147%; in the assay on ACHN renal it was 80.2%; in the assay with CAKI-1 renal, 84.8%; with CCRF-CEM leukemia it was 26.5%. For the same compound, in the assay on MOLT-4 leukemia, the growth is 41%.

For the compound `CCOC(=O)c1c(NC(=O)c2ccc(C(C)(C)C)cc2)sc2cc(OCCN3CCCCC3)ccc12`, the growth in the assay on HCT-15 colon is 22.3%; in the assay on HT29 colon, 24.3%; with SNB-75 CNS, 94.7%; in the assay on SNB-19 CNS, 55.6%; with U251 CNS, 45.3%; with PC-3 prostate, 76.2%. Further, the growth is 96.9% in the assay on SK-MEL-5 melanoma; 102% in the assay with UACC-62 melanoma; -74.4% (active) with LOX IMVI melanoma; 104% with SK-MEL-28 melanoma; 98.6% in the assay on SK-MEL-2 melanoma; 87.5% in the assay with EKVX NSCLC. Moreover, the growth in the assay on SN12C renal was 78.1%; in the assay on UO-31 renal, 74.5%; with TK-10 renal it was 112%; in the assay with ACHN renal, 93%; in the assay with CAKI-1 renal it was 84.2%; in the assay with CCRF-CEM leukemia, 56.2%. In the assay with MOLT-4 leukemia, the growth is 72.3%.

For the compound `COCCC[C@H]1O[C@@](O)([C@H](C)[C@@H]2CC(OC)C(O)/C=C(C)/C=C(C)/C=C(\C)C(OC3O[C@@H](C)[C@H](O)C(O)[C@@H]3O)C(C)/C=C(C)/C=C(OC)/C=C(\C)C(=O)O2)C(OC)C(O)[C@]1(C)O[C@H]1C[C@@H](O)[C@H](O[C@H]2C[C@](C)(O)[C@H](O)C(C)O2)C(C)O1` (some centres not stated), the growth with HCT-15 colon was 57.5%; in the assay with HT29 colon, 67%; with SNB-75 CNS, 35.3%; in the assay on SNB-19 CNS, 38.8%; in the assay with U251 CNS it was 47%; in the assay on PC-3 prostate, 27.8%. Further, the growth in the assay with SK-MEL-5 melanoma was 7.32% (active); in the assay with UACC-62 melanoma it was 58.4%; in the assay with LOX IMVI melanoma, 76.4%; in the assay on SK-MEL-28 melanoma, 84.2%; in the assay on SK-MEL-2 melanoma, 50.6%; in the assay on EKVX NSCLC it was 21.6%. In addition, the growth in the assay on SN12C renal was 68.3%; in the assay with UO-31 renal, 25.7%; in the assay on TK-10 renal, 49.9%; in the assay with ACHN renal, 67.7%; in the assay with CAKI-1 renal, 73.8%; in the assay with CCRF-CEM leukemia, 53.9%. The growth in the assay on MOLT-4 leukemia is 47.8%.

As for `CC1(C)CC[C@]2(C(=O)O)CC[C@]3(C)C(=CCC4[C@@]5(C)C[C@@H](O)[C@@H]6OC(c7cccc([N+](=O)[O-])c7)OC[C@@]6(C)C5CC[C@]43C)C2C1` (some centres not stated), the growth with HCT-15 colon is 37.6%; in the assay on HT29 colon, 59%; with SNB-75 CNS, 84.4%; with SNB-19 CNS it was 61.9%; in the assay on U251 CNS it was 41.5%; with PC-3 prostate, 65%. The growth with SK-MEL-5 melanoma is 64.5%; with UACC-62 melanoma, 69.2%; in the assay on LOX IMVI melanoma it was 42.7%; in the assay on SK-MEL-28 melanoma, 87.4%; in the assay on SK-MEL-2 melanoma, 88.5%; in the assay with EKVX NSCLC, 57.6%. Besides, the growth in the assay on SN12C renal is 62%; in the assay on UO-31 renal, 59.9%; in the assay with TK-10 renal, 71.9%; with ACHN renal, 39.4%; with CAKI-1 renal, 79.7%; in the assay with CCRF-CEM leukemia it was 44.4%. Further, the growth in the assay with MOLT-4 leukemia is 48.2%.

For `N#C/C(=C\c1ccc(-c2ccc(F)cc2)o1)C(=O)Nc1ncc(Cc2ccc(Cl)cc2Cl)s1`, the growth is -31.7% (active) with HCT-15 colon; 6.93% (active) in the assay with HT29 colon; 58.3% with SNB-75 CNS; -12.9% (active) with SNB-19 CNS; 21.9% in the assay on U251 CNS; 1.25% (active) in the assay with PC-3 prostate. For the same compound, the growth is 27.4% in the assay on SK-MEL-5 melanoma; 15.9% in the assay with UACC-62 melanoma; -85.6% (active) in the assay on LOX IMVI melanoma; 39.5% in the assay with SK-MEL-28 melanoma; 68.9% in the assay with SK-MEL-2 melanoma; 9.87% (active) with EKVX NSCLC. In addition, the growth in the assay with SN12C renal was -37.5% (active); with UO-31 renal, 2.72% (active); in the assay on ACHN renal it was 8.96% (active); with CAKI-1 renal, 14.2%; with A498 renal, 72.1%; in the assay with CCRF-CEM leukemia, 4.62% (active). Further, the growth with MOLT-4 leukemia was 30.8%.

Consider `COc1ccc(/C=C/C(=O)c2nnn(-c3ccc(Br)cc3)c2C)cc1OC`, for which the growth with HCT-15 colon was 60.7%; in the assay on HT29 colon, 62.2%; with SNB-75 CNS, 81.6%; in the assay with SNB-19 CNS it was 78.9%; in the assay on U251 CNS, 86.8%; in the assay with PC-3 prostate it was 75.3%. Besides, the growth is 63.9% in the assay with SK-MEL-5 melanoma; 62% with UACC-62 melanoma; 43.5% with LOX IMVI melanoma; 96.5% in the assay on SK-MEL-28 melanoma; 88.6% in the assay on SK-MEL-2 melanoma; 62.3% in the assay on EKVX NSCLC. The growth in the assay on SN12C renal is 80.2%; in the assay with UO-31 renal it was 66.7%; in the assay with TK-10 renal, 95.4%; with ACHN renal it was 86%; in the assay with CAKI-1 renal, 83.4%; in the assay with CCRF-CEM leukemia it was 66.4%. Further, the growth in the assay with MOLT-4 leukemia is 78.4%.

On to `Cc1ccc(C2CC(c3ccc(Nc4nc(NCCO)nc(Nc5ccc(Cl)cc5)n4)cc3)=Nc3c(N)nc(N)nc3N2)cc1` (configuration not stated), for which the growth with HCT-15 colon is -81.7% (active); in the assay with HT29 colon, -90.8% (active); in the assay with SNB-75 CNS, 112%; in the assay on SNB-19 CNS, -90.3% (active); with U251 CNS, -96.8% (active); in the assay on PC-3 prostate, -32.7% (active). Also, the growth in the assay with SK-MEL-5 melanoma was 67.5%; in the assay with UACC-62 melanoma, 107%; in the assay with LOX IMVI melanoma, -93.9% (active); in the assay with SK-MEL-28 melanoma, 110%; in the assay with SK-MEL-2 melanoma, 99%; in the assay on EKVX NSCLC, 33.1%. Also, the growth in the assay on UO-31 renal was -91.6% (active); with TK-10 renal it was -84.5% (active); in the assay with ACHN renal, -36.6% (active); in the assay on CAKI-1 renal, -9.94% (active); with A498 renal, 77.9%; with CCRF-CEM leukemia, -23.2% (active). Also, the growth in the assay on MOLT-4 leukemia was -29.3% (active).

Regarding `CC1=CC(=O)CC(C)(C)[C@@]1(O)/C=C/C(C)=C\C(=O)O`, the growth is -23.1% (active) with HCT-15 colon; -36.9% (active) in the assay with HT29 colon; -41.2% (active) with SNB-75 CNS; -9.04% (active) with SNB-19 CNS; -18.5% (active) in the assay on U251 CNS; -7.5% (active) in the assay with PC-3 prostate. The growth in the assay with SK-MEL-5 melanoma was -83% (active); with UACC-62 melanoma it was -56.9% (active); in the assay with LOX IMVI melanoma it was -75.8% (active); with SK-MEL-28 melanoma it was -34.6% (active); in the assay on SK-MEL-2 melanoma, -52.4% (active); with EKVX NSCLC it was -29.6% (active). Moreover, the growth was -15.1% (active) in the assay on SN12C renal; -31.6% (active) with UO-31 renal; -25.5% (active) in the assay with TK-10 renal; -7.21% (active) in the assay with ACHN renal; -72.7% (active) in the assay on A498 renal; 0.0714% (active) with CCRF-CEM leukemia. Besides, the growth with MOLT-4 leukemia is -9.99% (active).
